Compounds with a hit are over-represented: about 2.4% of the library has one in this group of screens.
Cruzain inh Det – cruzain (T. cruzi) inhibition with detergent. P25779. purified cruzain, Z-FR-AMC fluorescence, 0.01% Triton. Potency, µM, without a hit: max response, negative = inhibition, hits mostly inhibitors. 0.43% of 200,000 active. AID 1478;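 note: plate controls were neutral wells for no effect and buffer without enzyme for full effect; nearly all actives have a fitted effect of over 40% in size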
Target sequence (P25779 123-467 limits assumed): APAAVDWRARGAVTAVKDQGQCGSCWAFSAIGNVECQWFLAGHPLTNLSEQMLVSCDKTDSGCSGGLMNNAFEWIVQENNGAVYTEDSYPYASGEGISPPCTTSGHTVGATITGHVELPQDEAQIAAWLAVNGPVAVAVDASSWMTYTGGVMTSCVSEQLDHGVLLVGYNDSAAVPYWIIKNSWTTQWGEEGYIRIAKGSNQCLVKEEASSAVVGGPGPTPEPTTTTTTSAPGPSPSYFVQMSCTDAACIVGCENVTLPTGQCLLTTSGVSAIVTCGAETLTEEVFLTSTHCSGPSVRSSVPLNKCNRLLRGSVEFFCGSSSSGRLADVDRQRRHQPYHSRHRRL
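Detergent-containing run (0.01% Triton X-100) in acetate buffer pH 5.5 with 5 mM DTT: enzyme at 1.5 nM final, 15 min compound preincubation at room temperature, then 2 uM Z-FR-AMC substrate. Activity taken as 60 s fluorescence increase at 360/450 nm.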
Cruzain inh noDet – inhibitors of Trypanosoma cruzi cruzain without detergent; P25779; purified cruzain, Z-FR-AMC fluorescence, no detergent; Potency, µM, inactives show max response, negative = inhibition, usual class: inhibitors; 2.3% of 200,000 active;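 note: plate controls were enzyme without inhibitor for no effect and buffer without enzyme for full effect; nearly all actives have a fitted effect of over 40% in size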
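Purified cruzain at 1.5 nM, pre-incubated 15 min with compound at room temperature in 100 mM sodium acetate pH 5.5, 5 mM DTT, 0.00005% Triton X-100. Reaction started with 2 uM Z-FR-AMC; AMC fluorescence increase over 60 s gives rate.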
Papain inh – blocks papain protease activity, flagging nonselective cruzain hits. shares compounds with Cruzain inh Det. AID 2161. Potency, µM, without a hit: max response, negative = inhibition, actives largely listed as inhibitors. 41% of 410 active. purified papain, Z-FR-AMC fluorescence cleavage;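 note: 0% = no-compound wells and -100% = no-enzyme wells; nearly all actives have a fitted effect of over 35% in size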
Target sequence (P00784 whole entry, looked up): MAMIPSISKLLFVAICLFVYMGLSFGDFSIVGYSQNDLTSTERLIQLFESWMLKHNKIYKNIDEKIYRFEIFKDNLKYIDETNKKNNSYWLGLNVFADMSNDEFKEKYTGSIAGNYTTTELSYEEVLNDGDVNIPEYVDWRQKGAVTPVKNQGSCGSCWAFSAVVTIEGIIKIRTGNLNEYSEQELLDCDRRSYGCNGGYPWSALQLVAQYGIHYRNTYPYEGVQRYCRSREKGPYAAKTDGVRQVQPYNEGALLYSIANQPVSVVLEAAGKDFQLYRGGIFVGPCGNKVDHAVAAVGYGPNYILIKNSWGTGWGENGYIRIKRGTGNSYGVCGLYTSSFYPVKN
* hit, by the source's call. Calls come from the whole dose curve; as a rule, active = well fitted curve in the direction sought with a large enough effect; inconclusive = small, poorly fitted or top-dose-only effect, or another doubt; inactive = no such curve, though single readings can be large; an effect the other way counts as inactive or inconclusive. Potency is the fitted concentration of half-maximal effect.

What do the screens show for `O=C(NC1CCCC1)c1ccc2nc[nH]c2c1`?
Cruzain inh Det: 1%; Cruzain inh noDet: -5%

Results for Cn1cccc1C(=O)N1CCC2(CCN(C(=O)Nc3ccccc3)CC2)CC1 ?
Cruzain inh Det: -3%; Cruzain inh noDet: -6%

Results for Cc1cc(C(=O)CSc2nnc(-c3ccco3)o2)c(C)n1Cc1ccco1 ?
Cruzain inh Det: -2%; Cruzain inh noDet: 16%

How did Cc1ccc(C(=O)Nc2ccc(N3CCOCC3)cc2)cc1 do in these assays?
Cruzain inh Det: 7%; Cruzain inh noDet: 4%

What do the screens show for `Cc1cc(C)c(-c2csc(NC(=O)c3cc([N+](=O)[O-])ccc3N3CCOCC3)n2)c(C)c1`?
Cruzain inh Det: -4%; Cruzain inh noDet: -14%

Results for CNS(=O)(=O)c1cccc(C(=O)OCC(=O)/C=C2/N(C)c3ccccc3C2(C)C)c1 ?
Cruzain inh Det: -14%; Cruzain inh noDet: 3%

Results for O=S(=O)(c1cccc(-c2nc3ccccc3s2)c1)N1CCCC1 ?
Cruzain inh Det: -7%; Cruzain inh noDet: 6%

Results for O=C1CN(C(=O)CSc2nc3ccccc3n2CCc2ccccc2)c2ccccc2N1 ?
Cruzain inh Det: -24%; Cruzain inh noDet: -22%

What do the screens show for `CCCCNC(=O)Cn1c(SCc2ccccc2C)nc2ccncc21`?
Papain inh: -3%

Results for Cc1ccc(S(=O)(=O)NCC2CCC(C(=O)N(C)Cc3ccccc3)CC2)cc1 (stereo not given) ?
Cruzain inh Det: -5%; Cruzain inh noDet: -5%

What do the screens show for `CCn1cnc2scc(-c3ccccc3)c2c1=O`?
Cruzain inh Det: 4%; Cruzain inh noDet: -11%

How did O=C(COC(=O)CNC(=O)c1ccccc1)Nc1cccc(Br)c1 do in these assays?
Cruzain inh Det: inconclusive; Cruzain inh noDet: -15%

How did COc1ccc(-c2nc3cnc(Nc4ccccc4)nc3n(Cc3cccs3)c2=O)cc1 do in these assays?
Cruzain inh Det: 0%; Cruzain inh noDet: -1%

What do the screens show for `CSc1nc2sc3c(c2c(=O)n1-c1ccc(C)c(Cl)c1)CCN(C(C)=O)C3`?
Cruzain inh Det: 0%; Cruzain inh noDet: -1%

What do the screens show for `CC(=O)OC1(C(F)(F)F)Oc2ccccc2NC1=O` (stereo not given)?
Cruzain inh Det: 0.89µM*; Cruzain inh noDet: 1.3µM*; Papain inh: 7.9µM*

What do the screens show for `Cc1ccc2[nH]c(=O)c(CN(CCCO)Cc3nnnn3Cc3ccco3)cc2c1`?
Papain inh: -1%

How did CCc1nnc2c(N3CCN(c4cccc(C(F)(F)F)c4)CC3)nc3ccccc3n12 do in these assays?
Cruzain inh Det: -2%; Cruzain inh noDet: 10%

What do the screens show for `COC(=O)CCC(C)C1CCC2C3C(O)C[C@@H]4CC(O)CC[C@@]4(C)C3CC(O)[C@]12C` (stereo not given in full)?
Cruzain inh Det: 0%; Cruzain inh noDet: inconclusive; Papain inh: 3%

How did C[C@H](CCC(=O)O)[C@H]1CC[C@@H]2[C@@H]3[C@@H](O)C[C@H]4C[C@@H](O)CC[C@@]4(C)[C@H]3CC[C@@]21C do in these assays?
Cruzain inh Det: -7%; Cruzain inh noDet: inconclusive; Papain inh: 4%

Results for CCOC(=O)N1CCc2c(sc3c2c(=O)n(-c2ccccc2C(F)(F)F)c(=O)n3Cc2ccccc2C)C1 ?
Cruzain inh Det: -1%; Cruzain inh noDet: -5%

Results for COc1cccc(OC)c1-c1nn2c(-c3n[nH]c4c3CCC4)nnc2s1 ?
Papain inh: 16µM*

What do the screens show for `NC(=O)CSc1nnc([C@@H](N)Cc2c[nH]c3ccccc23)o1`?
Cruzain inh Det: 8.9µM*; Cruzain inh noDet: 10µM*; Papain inh: 7%

How did Cc1ccc2cc(CN(Cc3ccco3)Cc3nnnn3Cc3ccco3)c(=O)[nH]c2c1 do in these assays?
Papain inh: -8%

How did Cc1ccc2[nH]c(=O)c(CN(Cc3ccccc3)Cc3nnnn3Cc3ccccc3)cc2c1 do in these assays?
Papain inh: -8%

What do the screens show for `COC(=O)C1(C(=O)OC)CC(CO)C(=O)[C@H]1c1ccccc1` (stereo not given in full)?
Cruzain inh Det: 2%; Cruzain inh noDet: -9%

Results for Cc1nc2c(-c3ccc(F)cc3)c(C)nn2c(C)c1CCC(=O)NCc1ccc(Cl)cc1 ?
Cruzain inh Det: 1%; Cruzain inh noDet: 2%

Results for CC1=Nc2cc(C(=O)NCCc3ccccc3)ccc2Sc2c(C)ccc(C)c21 ?
Cruzain inh Det: -4%; Cruzain inh noDet: inconclusive

Results for Cc1ccc2[nH]c(=O)c(CN(Cc3ccco3)Cc3nnnn3Cc3ccccc3)cc2c1 ?
Papain inh: -18%

Results for COc1ccccc1-c1nc2c(c(SCc3ccc(F)cc3Cl)n1)Cc1c(CO)cnc(C)c1O2 ?
Cruzain inh Det: -1%; Cruzain inh noDet: -3%

Results for Cc1ccc(SCc2nc(-c3ccc(C(=O)NCc4ccc(Cl)cc4)cc3)oc2C)cc1 ?
Cruzain inh Det: -1%; Cruzain inh noDet: 7%

What do the screens show for `COCCNC(=O)c1ccc(CSc2nc3ccncc3n2Cc2ccccc2)cc1`?
Cruzain inh Det: -4%; Cruzain inh noDet: 9%

How did COC(=O)c1sc(-c2ccccc2)cc1NC(=O)Nc1ccc(Cl)cc1 do in these assays?
Cruzain inh Det: -3%; Cruzain inh noDet: inconclusive

Results for O=C(NCCc1nc2ccccc2n1CCCOc1ccccc1)C1CCCCC1 ?
Papain inh: -20%

What do the screens show for `Cc1ccn2c(Nc3ccc4c(c3)OCO4)c(-c3ccco3)nc2c1`?
Cruzain inh Det: -19%; Cruzain inh noDet: inconclusive

Results for Cc1ccc(-c2cc(C(=O)OCC(=O)Nc3ncc(C(F)(F)F)cc3Cl)c3ccccc3n2)cc1 ?
Cruzain inh Det: -3%; Cruzain inh noDet: inconclusive

What do the screens show for `COc1cccc(-c2nn3c(-c4cc(C)[nH]n4)nnc3s2)c1`?
Cruzain inh Det: 2%; Cruzain inh noDet: 3%; Papain inh: 1%

What do the screens show for `COc1ccccc1CNC(=O)c1ccc2c(c1)N(Cc1ccc(C)cc1)CCS2`?
Cruzain inh Det: -6%; Cruzain inh noDet: inconclusive

How did COc1ccc(C(=O)N2CCN(Cc3cc(=O)n4nc(-c5ccccc5C)sc4n3)CC2)cc1OC do in these assays?
Cruzain inh Det: 0%; Cruzain inh noDet: -2%

How did CCOC(=O)c1cc(-c2ccccc2)n(CC(=O)Nc2cccc(OC)c2)c1C do in these assays?
Cruzain inh Det: -2%; Cruzain inh noDet: 15%

What do the screens show for `COc1ccc(-c2nn3c(-c4cc(-c5ccccc5)n[nH]4)nnc3s2)cc1OC`?
Papain inh: -18%

How did CC(C)OC(=O)c1c(N)n(Cc2ccco2)c2nc3ccccc3nc12 do in these assays?
Cruzain inh Det: 11µM*; Cruzain inh noDet: 13µM*; Papain inh: -2%

Results for Cn1nc(-c2ccccc2)nc2c(=O)n(C)c(=O)nc1-2 ?
Papain inh: -4%

Results for O=C(Nc1ccc2c(c1)CCC2)c1ccc(F)cc1 ?
Cruzain inh Det: -3%; Cruzain inh noDet: 2%

What do the screens show for `CCOC(=O)c1sc(N/N=C/c2cccc(C)c2)nc1C`?
Cruzain inh Det: 1.4µM*; Cruzain inh noDet: inconclusive; Papain inh: 1.3µM*

Results for CC(=O)Nc1nnc(SCc2ccccc2F)s1 ?
Cruzain inh Det: 2%; Cruzain inh noDet: 6%
